Results on eleven compounds are retold here after PubChem BioAssay (NCATS).

Molecules are shown by their SMILES. Inconclusive results are not listed. A number with no mark means an inactive call. The source made the active and inactive calls. Calls come from the whole dose curve; as a rule, active = well fitted inhibition curve with a large enough effect; inconclusive = small, poorly fitted or top-dose-only effect; inactive = flat fitted curve, though single readings scatter.
% is set by controls: 0 for no effect and ±100 for the full control effect.

DNA repair nuclease/redox regulator APEX1 (Homo sapiens), sequence (P27695 whole entry, looked up): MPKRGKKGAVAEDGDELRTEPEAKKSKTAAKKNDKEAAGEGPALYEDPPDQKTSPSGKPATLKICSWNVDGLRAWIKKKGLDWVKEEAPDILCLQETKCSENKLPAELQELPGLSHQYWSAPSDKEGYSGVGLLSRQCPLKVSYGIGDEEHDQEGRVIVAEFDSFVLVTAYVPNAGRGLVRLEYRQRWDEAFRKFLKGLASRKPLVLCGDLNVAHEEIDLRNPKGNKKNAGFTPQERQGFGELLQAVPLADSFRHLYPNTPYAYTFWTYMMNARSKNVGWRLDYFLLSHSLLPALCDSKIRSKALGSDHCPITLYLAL

This assay deals with DNA repair nuclease/redox regulator APEX1 (Homo sapiens) (UniProt P27695). The assay is described as follows: qHTS Validation Assay for Inhibitors of the Human Apurinic/apyrimidinic Endonuclease 1 (APE1) (AID 1705;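 note: TAMRA fluorescence gain over two minutes as APE1 cuts a quenched THF abasic duplex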). To be noted: purified APE1 endonuclease activity, fluorescence, titration; series mostly up to 57.1 µM; activity change, negative = inhibition: at the top concentration. The gist of the method:
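Substrate: 50 nM final fluorophore/quencher THF-abasic duplex. Enzyme preincubated with compounds 15 min, RT. Progress derived from fluorescence difference, third minus first kinetic read.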
Consider `CC[N+](CC)(CC)CC`, for which the “activity change, negative = inhibition” value is 1.54%. Still for that read-out and setting: then `N#CC(C#N)=Cc1ccc(O)c(O)c1`, with -14.1%; and `O=c1[nH]c2ccccc2n1CCCN1CCC(n2c(=O)[nH]c3cc(Cl)ccc32)CC1`, with -17.8%; and `CCCC(C)(COC(N)=O)COC(=O)NC(C)C` (stereo unspecified), with -3.15%. For the compound `NCC1(CC(=O)O)CCCCC1`, the “activity change, negative = inhibition” value was -2.88%. Regarding `CCCN1CCC[C@@H]2Cc3nc(N)ncc3C[C@H]21`, the “activity change, negative = inhibition” value was 11.9%. Turning to `NCC(CC(=O)O)c1ccc(Cl)cc1` (stereo unspecified), the “activity change, negative = inhibition” value was 0.593%. On the same count and under the same terms, then `Clc1cccc(N2CCNCC2)c1`, with 4.71%. As to `NN=C(N)N`, the call was inactive.

Regarding `CNCC(O)c1ccc(O)cc1` (stereo unspecified), the “activity change, negative = inhibition” value is 5.98%. With `COc1ccc(Cc2nccc3cc(OC)c(OC)cc23)cc1OC`, the “activity change, negative = inhibition” value is 4.88%.
